Pf growth 48h: Primary qHTS for delayed death inhibitors of the malarial parasite plastid, 48 hour incubation; Potency, µM (top dose mostly 28.7 µM), actives largely listed as inhibitors; P. falciparum luciferase growth in erythrocytes, 48 h; 5.9% of 310,000 active; AID 504832, 2011
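Erythrocytes infected with P. falciparum carrying an integrated firefly luciferase reporter (2% hematocrit, 0.1% parasitemia final) were exposed to compounds in RPMI 1640 with 0.5% Albumax at 37 C, 5% CO2. Growth inhibition was scored as reduced luminescence.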
Pf growth 96h: Primary qHTS for delayed death inhibitors of the malarial parasite plastid, 96 hour incubation; P. falciparum luciferase reporter growth, 96 h; Potency, µM (titrated, usually from 28.7 µM), actives largely listed as inhibitors; 6.9% of 320,000 active
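Compounds incubated with erythrocytes infected by luciferase-expressing P. falciparum (2% hematocrit, 0.05% parasitemia final) for 96 hours, 37 C in 5% CO2. Growth inhibition scored as decreased luciferase luminescence.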
LmPK inhibitor: qHTS Assay for Inhibitors of Leishmania Mexicana Pyruvate Kinase (LmPK); Q27686; purified LmPK, Kinase-Glo ATP luminescence, 1 h; Potency, µM (series often up to 57.5 µM), hits mostly inhibitors; 0.37% of 290,000 active
Target sequence (Q27686 whole entry, looked up): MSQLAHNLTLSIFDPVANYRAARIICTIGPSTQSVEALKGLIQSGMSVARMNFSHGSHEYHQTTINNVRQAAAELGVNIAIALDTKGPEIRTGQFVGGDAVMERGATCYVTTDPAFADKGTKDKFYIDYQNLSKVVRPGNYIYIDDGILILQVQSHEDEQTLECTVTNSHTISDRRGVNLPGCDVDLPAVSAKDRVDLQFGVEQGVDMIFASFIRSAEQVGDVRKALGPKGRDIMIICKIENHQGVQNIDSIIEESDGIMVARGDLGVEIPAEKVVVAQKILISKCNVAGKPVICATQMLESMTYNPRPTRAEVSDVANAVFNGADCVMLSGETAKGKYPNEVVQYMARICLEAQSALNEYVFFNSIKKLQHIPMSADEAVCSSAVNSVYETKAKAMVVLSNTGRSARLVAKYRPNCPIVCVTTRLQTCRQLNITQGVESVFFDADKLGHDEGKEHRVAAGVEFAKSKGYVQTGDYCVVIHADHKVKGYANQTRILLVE
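Screened at intermediate enzyme activity to detect both inhibitors and activators: LmPK at 0.1 nM, with a 0.5 nM enzyme column as activation reference. PEP 0.5 mM, ADP 0.1 mM; ATP detected by luminescence after 1 h.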
Shiga toxin inh: A qHTS for Small Molecule Inhibitors of Shiga Toxin; AID 2315, 2010; inhibition, % at 38.7 µM; 9.2% of 290,000 active; Vero cells, Shiga toxin protein synthesis inhibition reporter; in the data active = inhibition mostly above about 28%, no sharp cut-off; inactive = mostly below about 43%
Cycloheximide cs: Cycloheximide Counterscreen for Small Molecule Inhibitors of Shiga Toxin; cell reporter, cycloheximide protein synthesis inhibition counterscreen; max response, %; 12% of 300,000 active; in the data active = max response mostly above about 13%, no sharp cut-off; inactive = mostly below about 14%; note: read at 38.3 µM for the half of the compounds with a filed dose
Large screens that a line does not name were inactive; ! = repeats disagree. Shown are actives, neighbours in structure and some others; about 22% of the full set was active somewhere. Unless noted, calls come from the whole dose curve; as a rule, active = well fitted inhibition curve with a large enough effect; inconclusive = small, poorly fitted or top-dose-only effect, or another doubt; inactive = no such curve, though single readings can be large or run the other way.

O=C(Nc1ccc2ccccc2n1)Nc1cccs1	none
Cc1cccc(-n2ncc3c(NCc4ccccn4)ncnc32)c1	Shiga toxin inh 70.1, Cycloheximide cs 28.6
COc1ccccc1Cn1c(SCC(N)=O)nc2c(oc3ccccc32)c1=O	Pf growth 48h inconclusive
COc1ccc(S(=O)(=O)NC2CC(C)(C)NC(C)(C)C2)cc1C(C)C	Pf growth 48h inconclusive, Pf growth 96h inconclusive
COc1ccccc1NC(=O)CSc1nnnn1-c1ccc(F)cc1	Pf growth 96h inconclusive
CNC(=O)/C(C#N)=C/c1ccc(-c2ccc(OC)cc2[N+](=O)[O-])o1	Pf growth 48h inconclusive, Pf growth 96h inconclusive, Shiga toxin inh 26.5, Cycloheximide cs 56.4
Cn1nnnc1SCC(=O)NC1CCCC1	Pf growth 96h inconclusive
COc1ccc2c(c1OC)C(=O)N1c3ccccc3COC21 (configuration not stated)	Shiga toxin inh 80.2, Cycloheximide cs 41.2
CC1CCC(NC(=O)CN(C)S(=O)(=O)c2ccc3c(c2)CCC(=O)N3)CC1 (configuration not stated)	Pf growth 96h 1.5µM
COc1ccc(/C(N)=N/OC(=O)Oc2ccccc2)cc1OC	none
CC1=C(C(=O)Nc2ccccn2)C(c2ccc(Cl)cc2Cl)NC(=S)N1 (configuration not stated)	Pf growth 48h inconclusive, Shiga toxin inh 111, Cycloheximide cs 35
NC(=O)c1nnn(-c2nonc2N)c1-c1ccc([N+](=O)[O-])cc1	none
Cc1ccccc1OCC(=O)N/N=C1\CC(=O)CC(C)(C)C1	none
Cc1ccc(-n2c(C)cc3c2CCCC3=O)cc1	Pf growth 48h 10µM
COC(=O)c1cc(NC(=O)c2ccc(-c3ccccc3)cc2)ccc1Cl	none
O=C(Nc1ccccc1N1CCOCC1)c1cnccn1	Pf growth 48h inconclusive
CCc1ccc2c(c1)C(NC(C)=O)C(=O)N2CCN1CCOCC1 (configuration not stated)	none
COc1ccc(CC(=O)Nc2nc(-c3cccc([N+](=O)[O-])c3)cs2)cc1	none
COc1ccc(/C=N/Nc2nc(=O)[nH]nc2C)cc1[N+](=O)[O-]	Pf growth 96h inconclusive
O=C(CSc1n[nH]c(=O)n1-c1ccccc1)N1CCOCC1	none
Cc1ccc(-c2cc(N)n3nc(-c4ccc(C)cc4)cc3n2)cc1	none
COc1ccc(/C(C)=N/Nc2ccc(C(=O)O)cc2)c(OC)c1	Shiga toxin inh 52.8, Cycloheximide cs 60.9
Cc1cc(C)c(-c2csc(NC(=O)C3=NN(c4ccccc4)C(=O)CC3)n2)c(C)c1	Pf growth 48h inconclusive, Pf growth 96h 9.3µM
O=C1c2ccccc2C(=O)C1c1ccc(Cl)cc1	Pf growth 48h inconclusive, Pf growth 96h inconclusive, Cycloheximide cs 27.4
Oc1ccccc1N1CCN(c2ccc3ccccc3n2)CC1	Shiga toxin inh 102, Cycloheximide cs 42
O=C(O)c1ccc2c(=O)n3c(nc2c1)/C(=C/c1cccc(Cl)c1Cl)CCCC3	Pf growth 96h 12µM
O=C(Nc1ccc(Br)cc1)C1Cc2ccccc2O/C1=N\O (configuration not stated)	Pf growth 96h inconclusive, Shiga toxin inh 111, Cycloheximide cs 55
CCN(CC(=O)NCc1cccs1)C(=O)/C=C/c1cccc(Cl)c1Cl	none (no result: LmPK inhibitor, Shiga toxin inh, Cycloheximide cs)
Cc1cc(N2CCOCC2)n2nc(C)c(-c3ccccc3Cl)c2n1	Pf growth 48h inconclusive, Pf growth 96h 5.22µM
COc1cccc(C2NC(=O)NC(C)=C2C(=O)OCC2CCCCC2)c1 (configuration not stated)	Pf growth 48h inconclusive, Pf growth 96h inconclusive
Cc1ccc(S(=O)(=O)/C(C#N)=C/c2c(N3CCOCC3)nc3c(C)cccn3c2=O)cc1	Pf growth 48h 2.1µM
CCOC(=O)N1CCN(C(=O)CSc2nc3c(c(=O)n2-c2ccccc2OC)SCC3)CC1	Pf growth 48h inconclusive, Pf growth 96h 1.31µM
Clc1cccc(Cl)c1CSc1nnc(-c2sccc2-n2cccc2)o1	Pf growth 48h inconclusive, Pf growth 96h inconclusive, Shiga toxin inh 95, Cycloheximide cs 20
CCc1ccc2oc(=O)cc(CN3CCCCC3)c2c1	Pf growth 48h 11.7µM, Pf growth 96h 5.22µM
Cc1ccc2c(Cl)c(C(=O)NCCc3ccccc3)sc2c1	Pf growth 96h inconclusive, Shiga toxin inh 124, Cycloheximide cs 48
CC(=O)c1cccc(S(=O)(=O)N(CCCO)Cc2cc3ccc(C)cc3[nH]c2=O)c1	none
COc1ccc(S(=O)(=O)NCc2cc(=O)n(C)c(=O)n2C)cc1C	none
COC(=O)N/N=C/c1ccc(-c2ccc(C)c(Cl)c2)o1	Pf growth 96h inconclusive, Cycloheximide cs 16
O=C(c1ccc(F)cc1)n1ccc(-c2cnc(-c3ccccc3)s2)n1	Shiga toxin inh 73, Cycloheximide cs 41 (no result: Pf growth 48h)
COc1ccc(NC(=O)C2CCCN(S(C)(=O)=O)C2)cc1Cl (configuration not stated)	Pf growth 96h inconclusive
Nc1ccc2nc(-c3cccc(-c4nc5ccc(N)cc5[nH]4)c3)[nH]c2c1	Pf growth 48h 1.9µM
CC(=O)c1ccc(C(=O)N2CCc3c([nH]c4ccccc34)C2c2ccccn2)s1 (configuration not stated)	Pf growth 48h inconclusive, Pf growth 96h inconclusive
O=C(COC(=O)c1cccnc1Cl)Nc1ccc(N2CCCCC2)cc1	none (no result: LmPK inhibitor, Shiga toxin inh, Cycloheximide cs)
O=C(COC(=O)c1ccc2ccccc2n1)NC1CCCCC1	Pf growth 48h inconclusive (no result: LmPK inhibitor, Shiga toxin inh, Cycloheximide cs)
COC(CNC(=O)c1ccc2c(c1)ncn2C1CCCCCC1)OC	Pf growth 96h inconclusive
CC1=C(C(=O)Nc2ccccn2)C(c2ccc(Br)cc2)n2ncnc2N1 (configuration not stated)	none
O=C(CNC(=O)C1CCCC1)Nc1ccccc1Br	Pf growth 48h inconclusive (no result: LmPK inhibitor, Shiga toxin inh, Cycloheximide cs)
CCOC(=S)SCC(=O)Nc1nc(-c2ccc(Br)cc2)cs1	Pf growth 96h 3.29µM
CC(=O)NC(c1ccco1)c1cc(F)c2cccnc2c1O (configuration not stated)	Pf growth 48h 4.15µM, Pf growth 96h inconclusive (no result: LmPK inhibitor, Shiga toxin inh, Cycloheximide cs)
CC1(C)CC2CC(C)(CN2C(=O)COC(=O)c2cncc(Br)c2)C1 (configuration not stated)	none (no result: LmPK inhibitor, Shiga toxin inh, Cycloheximide cs)
CCc1ccc(OCC(=O)NN2Cc3ccccc3C2=N)cc1	Pf growth 96h inconclusive
O=C(NC(=S)Nc1ccc(Br)cn1)c1cccs1	Pf growth 96h inconclusive, Shiga toxin inh 105, Cycloheximide cs 69
COc1cc(/C=N/n2cnnc2)ccc1OCc1ccccc1	Cycloheximide cs 22
Cc1cccc(OCc2nnc(SCC(=O)N3c4ccccc4CCc4ccccc43)o2)c1	Pf growth 48h 10µM, Pf growth 96h inconclusive
O=C(CN1CCN(Cc2ccccc2)CC1)Nc1cccc(S(=O)(=O)N2CCCCCC2)c1	Pf growth 48h inconclusive
Cc1cc(NC(=O)CCN2C(=O)C3C4CCC(C4)C3C2=O)cc(C)c1Br (configuration not stated)	Pf growth 96h 0.93µM
Oc1ccccc1-c1cc(-c2ccccc2Cl)[nH]n1	Shiga toxin inh 101, Cycloheximide cs 25 (no result: Pf growth 96h)
COc1ccc(C[C@@](C)(N)C(=O)O)cc1OC	none (no result: LmPK inhibitor, Shiga toxin inh, Cycloheximide cs)
CCCNC(=O)Cn1cnc2sc(C(=O)NCCN(CC)CC)c(C)c2c1=O	none
Cc1ccc(C(=O)NCCNC(=O)COc2ccc(C)c(C)c2)cn1	none
CCNC(=O)c1ccc2c(c1)C1C3CCC(C3)C1C(c1ccccc1)N2 (configuration not stated)	Pf growth 48h 7.4µM
Cc1cccc(NC(=O)Cc2ccc(-c3ccccc3)cc2)n1	none
COCC1CCN(Cc2cn(-c3ccccc3F)nc2-c2cc(C)sc2C)CC1	Pf growth 48h inconclusive
O=C(NCc1ccccc1CN1CCCC1)c1ccc(Cl)c(S(=O)(=O)N2CCCC2)c1	Pf growth 48h 13µM, Pf growth 96h 12µM (no result: LmPK inhibitor, Shiga toxin inh, Cycloheximide cs)
